Results as given in PubChem BioAssay (Tox21).
Inconclusive results are not listed. The source made the active and inactive calls. Unless noted, the call rests on the fitted dose curve; in most records, active means well fitted curve in the direction sought with a large enough effect in the repeat runs; inconclusive means weak or mixed curves; inactive means no such curve, though single readings can be large; an effect the other way counts as inactive or inconclusive.

Key:
[1] = qHTS assay to identify small molecule antagonists of the progesterone receptor (PR) signaling pathway - cell viability counter screen (AID 1346798); further: series mostly up to about 92 µM; nearly all actives have a fitted effect of over 50% in size
Method in brief: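 Counter screen for cytotoxicity: viability of PR-UAS-bla HEK293T cells was measured with CellTiter-Glo luminescence following 16 hr compound exposure in the presence of R5020.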

[2] = qHTS assay to identify small molecule agonists of the progesterone receptor (PR) signaling pathway - cell viability counter screen (AID 1346799; calls by dose curve; further: nearly all actives have a fitted effect of over 45% in size)
Method in brief: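 Cells (PR-UAS-bla HEK293T) are plated at 3,000/well in 2% charcoal-stripped FBS medium, rested 6 hr, dosed and incubated 16 hr at 37C. CellTiter-Glo is then added and luminescence measured after 30 min at room temperature.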

[3] = qHTS assay to identify small molecule antagonists of the TGF-beta/Smad signaling pathway - cell viability counter screen (AID 1346824); further: nearly all actives have a fitted effect of over 50% in size
Method in brief: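 SBE-bla HEK 293T cells, incubated overnight, then compound plus 0.25 ng/mL TGF-beta1 (stock added) for 5 hr at 37 C. Viability was read in the same wells by CellTiter-Glo luminescence after 30 min at room temperature.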

[4] = qHTS assay to identify small molecule agonists of the TGF-beta/Smad signaling pathway - cell viability counter screen (AID 1346829); further: top concentration of the series differs between compounds; nearly all actives have a fitted effect of over 45% in size
Method in brief: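 Cytotoxicity counter screen: CellTiter-Glo luminescence (30 min, room temperature) measured in the SBE-bla HEK 293T reporter wells after 5 hr compound treatment at 37 C and the 2 hr substrate step.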

[5] = qHTS assay to identify small molecule agonists of the TGF-beta/Smad signaling pathway (AID 1346859; active means well fitted activation curve with a large enough effect in the signal ratio in the repeat runs, not every such curve was filed as active; the % refers to the signal ratio; further: series mostly up to about 77 µM)
Method in brief: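 Reporter line: HEK 293T with stably integrated SBE-controlled beta-lactamase. Compound exposure lasts 5 hr at 37 C and 5% CO2; substrate loading follows for 2 hr at room temperature, with emission read at 460 and 530 nm.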

[6] = molecular target: Thyrotropin-releasing hormone receptor (Homo sapiens) (UniProt P34981); assay: qHTS assay to identify small molecule antagonists of the thyrotropin-releasing hormone receptor (TRHR) signaling pathway (AID 1346877; active means well fitted inhibition curve with a large enough effect in the repeat runs, not every such curve was filed as active; further: series mostly up to about 51 µM)
Thyrotropin-releasing hormone receptor (Homo sapiens), sequence (P34981 whole entry, looked up): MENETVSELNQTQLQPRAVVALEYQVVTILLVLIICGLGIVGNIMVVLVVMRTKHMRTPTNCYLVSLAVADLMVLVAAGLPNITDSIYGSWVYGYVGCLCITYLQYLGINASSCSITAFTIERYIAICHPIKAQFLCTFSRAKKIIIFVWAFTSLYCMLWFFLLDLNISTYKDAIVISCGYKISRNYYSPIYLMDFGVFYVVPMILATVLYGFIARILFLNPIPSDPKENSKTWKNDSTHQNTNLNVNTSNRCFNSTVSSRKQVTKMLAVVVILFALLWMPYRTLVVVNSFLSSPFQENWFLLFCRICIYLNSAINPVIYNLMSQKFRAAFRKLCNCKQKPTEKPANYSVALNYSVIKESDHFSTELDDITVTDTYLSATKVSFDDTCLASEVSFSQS
Method in brief: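 In this cell-based calcium flux format, HEK293 cells expressing TRHR received test compound for 5 min before the agonist TRH (1 nM final). Dye loading lasted 2 h at 37 °C.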

[7] = Human pregnane X receptor (PXR) small molecule agonists, qHTS cell viability counter screen (AID 1346977); further: nearly all actives have a fitted effect of over 50% in size; further: potency means the concentration at half of the fitted maximal effect
Method in brief: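 Cytotoxicity counter screen run in the same wells as the PXR luciferase assay, using PXR-Luc HepG2 cells in charcoal-stripped serum medium. Viability: CellTiter-Fluor fluorescence after 24hr compound treatment.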

[8] = Caspase-3/7 induction in CHO-K1 cells by small molecules, qHTS cell viability counter screen (AID 1346979); further: nearly all actives have a fitted effect of over 35% in size; further: potency means the concentration at half of the fitted maximal effect
Method in brief: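 Cytotoxicity counter screen run in parallel with the caspase-3/7 assay: CHO-K1 cells, 16hr compound treatment at 37C, then CellTiter-Fluor for 1hr before fluorescence reading.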

[9] = Caspase-3/7 induction in CHO-K1 cells by small molecules, qHTS assay (AID 1346980); further: nearly all actives have a fitted effect of over 15% in size
Method in brief: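 Wild-type CHO-K1 cells exposed to compounds for 17hr at 37 C, 5% CO2. Caspase-3/7 activity then measured by Caspase-Glo 3/7 luminescence after 30min at room temperature.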

[10] = Caspase-3/7 induction in HepG2 cells by small molecules, qHTS cell viability counter screen (AID 1346981); further: series mostly up to about 92 µM; nearly all actives have a fitted effect of over 30% in size
Method in brief: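 Counter screen for cytotoxicity: HepG2 exposed 16 hr to compounds, then CellTiter-Fluor viability signal (fluorescence, 1 hr reagent incubation).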

[11] = molecular target: Nuclear receptor subfamily 1 group I member 2 (Homo sapiens) (UniProt O75469); assay: Human pregnane X receptor (PXR) small molecule agonists, qHTS assay (AID 1346982); further: nearly all actives have a fitted effect of over 35% in size; further: potency means the concentration at half of the fitted maximal effect
Nuclear receptor subfamily 1 group I member 2 (Homo sapiens), sequence (O75469 whole entry, looked up): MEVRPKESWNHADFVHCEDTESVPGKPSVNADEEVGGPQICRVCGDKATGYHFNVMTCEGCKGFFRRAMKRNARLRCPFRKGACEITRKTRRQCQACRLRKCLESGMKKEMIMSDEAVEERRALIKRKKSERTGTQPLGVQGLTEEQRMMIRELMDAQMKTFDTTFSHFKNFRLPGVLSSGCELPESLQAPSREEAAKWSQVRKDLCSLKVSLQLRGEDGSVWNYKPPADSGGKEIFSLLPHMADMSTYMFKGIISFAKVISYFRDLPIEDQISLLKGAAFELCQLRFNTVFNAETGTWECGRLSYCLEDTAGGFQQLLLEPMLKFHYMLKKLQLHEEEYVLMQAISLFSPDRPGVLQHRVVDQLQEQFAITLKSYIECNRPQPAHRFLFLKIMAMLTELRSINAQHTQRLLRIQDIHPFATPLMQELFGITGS
Method in brief: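 Luminescence (ONE-Glo, 30 min RT) after 24 hr compound exposure of PXR-Luc HepG2 cells; cells rested 5 hr post-plating in 5% charcoal-stripped FBS medium.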

[12] = molecular target: Cytochrome P450 2D6 (Homo sapiens) (UniProt P10635); assay: Cytochrome P450 Family 2 Subfamily D Member 6 (CYP2D6) small molecule antagonists: luciferase reporter qHTS assay (AID 1671196); further: nearly all actives have a fitted effect of over 50% in size; further: potency means the concentration at half of the fitted maximal effect; on activity change, negative = inhibition: series mostly up to about 120 µM
Cytochrome P450 2D6 (Homo sapiens), sequence (P10635 whole entry, looked up): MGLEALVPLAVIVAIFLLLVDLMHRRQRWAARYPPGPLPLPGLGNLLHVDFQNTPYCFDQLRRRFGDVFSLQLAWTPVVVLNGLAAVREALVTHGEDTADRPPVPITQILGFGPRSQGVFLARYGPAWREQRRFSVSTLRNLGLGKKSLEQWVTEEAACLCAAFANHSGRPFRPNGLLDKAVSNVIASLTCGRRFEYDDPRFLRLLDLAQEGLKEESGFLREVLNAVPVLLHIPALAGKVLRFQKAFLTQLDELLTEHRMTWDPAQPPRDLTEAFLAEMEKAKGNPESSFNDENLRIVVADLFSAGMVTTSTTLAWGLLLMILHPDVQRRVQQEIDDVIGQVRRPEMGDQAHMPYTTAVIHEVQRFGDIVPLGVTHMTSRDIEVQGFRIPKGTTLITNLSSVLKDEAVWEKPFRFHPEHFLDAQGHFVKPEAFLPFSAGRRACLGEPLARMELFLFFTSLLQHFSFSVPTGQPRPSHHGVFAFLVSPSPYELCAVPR
Method in brief: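 Inhibition of CYP2D6 was gauged by loss of luminescence, since light produced tracks the luciferin generated from a proluciferin substrate. A 10 min room-temperature preincubation preceded 1 h NADPH-supported turnover.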

[13] = molecular target: Cytochrome P450 2C19 (Homo sapiens) (UniProt P33261); assay: Cytochrome P450 Family 2 Subfamily C Member 19 (CYP2C19) small molecule antagonists: luciferase reporter qHTS assay (AID 1671197); further: nearly all actives have a fitted effect of over 65% in size; further: potency means the concentration at half of the fitted maximal effect; on activity change, negative = inhibition: series mostly up to about 120 µM
Cytochrome P450 2C19 (Homo sapiens), sequence (P33261 whole entry, looked up): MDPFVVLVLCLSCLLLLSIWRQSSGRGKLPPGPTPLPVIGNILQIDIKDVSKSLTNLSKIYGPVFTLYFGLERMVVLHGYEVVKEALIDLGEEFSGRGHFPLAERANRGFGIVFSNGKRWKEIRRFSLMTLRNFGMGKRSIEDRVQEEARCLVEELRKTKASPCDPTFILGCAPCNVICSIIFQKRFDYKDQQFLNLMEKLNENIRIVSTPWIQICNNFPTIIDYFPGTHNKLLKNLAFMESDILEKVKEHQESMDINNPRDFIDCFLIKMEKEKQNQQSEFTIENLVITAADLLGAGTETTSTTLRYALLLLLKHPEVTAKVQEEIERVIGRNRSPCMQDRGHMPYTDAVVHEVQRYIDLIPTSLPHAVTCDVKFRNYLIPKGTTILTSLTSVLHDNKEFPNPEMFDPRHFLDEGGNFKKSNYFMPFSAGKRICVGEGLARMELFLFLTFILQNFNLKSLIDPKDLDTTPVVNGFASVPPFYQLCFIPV
Method in brief: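 Luminescent readout of CYP2C19 activity: luciferin product detected 20 min after adding detection reagent. Before that, compound and enzyme-substrate mix preincubated 10 min at room temperature; NADPH-regenerating system started a 1 h, 37C reaction. Ketoconazole as positive control.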

[14] = molecular target: Cytochrome P450 1A2 (Homo sapiens) (UniProt P05177); assay: Cytochrome P450 Family 1 Subfamily A Member 2 (CYP1A2) small molecule antagonists: luciferase reporter qHTS assay (AID 1671199); further: nearly all actives have a fitted effect of over 50% in size; further: potency means the concentration at half of the fitted maximal effect; on activity change, negative = inhibition: series mostly up to about 120 µM
Cytochrome P450 1A2 (Homo sapiens), sequence (P05177 whole entry, looked up): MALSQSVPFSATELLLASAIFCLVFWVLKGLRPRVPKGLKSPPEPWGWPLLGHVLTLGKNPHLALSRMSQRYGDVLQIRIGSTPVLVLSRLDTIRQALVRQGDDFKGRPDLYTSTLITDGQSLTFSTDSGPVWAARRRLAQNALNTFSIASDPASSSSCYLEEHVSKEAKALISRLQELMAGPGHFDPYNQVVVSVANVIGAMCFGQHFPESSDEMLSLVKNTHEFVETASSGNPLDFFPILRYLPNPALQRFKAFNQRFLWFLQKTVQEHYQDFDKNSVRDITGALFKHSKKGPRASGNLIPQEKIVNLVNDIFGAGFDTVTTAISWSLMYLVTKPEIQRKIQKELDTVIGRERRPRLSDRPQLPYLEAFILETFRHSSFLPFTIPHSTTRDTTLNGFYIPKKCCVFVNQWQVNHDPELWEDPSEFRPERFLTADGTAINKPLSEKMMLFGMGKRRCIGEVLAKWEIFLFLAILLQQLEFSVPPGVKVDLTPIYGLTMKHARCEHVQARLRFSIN
Method in brief: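 Signal from luciferin formed by CYP1A2 from a proluciferin substrate is read as luminescence, expressed in relative luminescence units. Compounds sit with enzyme 10 min, NADPH-driven reaction runs 1 h, all at room temperature.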

[15] = Caspase-3/7 induction in HepG2 cells by small molecules, qHTS assay (AID 1346978); further: nearly all actives have a fitted effect of over 15% in size
Method in brief: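 Wild-type HepG2 cells, 2,000/well, settled 5 hr at 37 C and 5% CO2, then compound-treated for 17 hr; caspase-3/7 activity read by luminescent Caspase-Glo 3/7 after 30 min at room temperature.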

[16] = molecular target: Thyrotropin-releasing hormone receptor (Homo sapiens) (UniProt P34981); assay: qHTS assay to identify small molecule agonists of the thyrotropin-releasing hormone receptor (TRHR) signaling pathway (AID 1346891; calls by dose curve; further: series mostly up to about 58 µM)
Method in brief: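 Cells: TRHR-Hek293, seeded and incubated 18 h. Dye loading: 2 h at 37 °C. Compound added from DMSO stock by pin tool. Read-out: kinetic calcium fluorescence over 3 min.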

[17] = molecular target: Nuclear receptor subfamily 1 group I member 2 (Homo sapiens) (UniProt O75469); assay: CYP3A4 induction through human pregnane X receptor (PXR) by small molecules, qHTS assay (AID 1346984); further: nearly all actives have a fitted effect of over 40% in size; further: potency means the concentration at half of the fitted maximal effect
Method in brief: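 DPX-2 reporter cells; 24h cpd, 37C; Luciferin-IPA 3uM final x3h; One-Glo 30 min RT; lumi read.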

[18] = molecular target: Cytochrome P450 2C9 (Homo sapiens) (UniProt P11712); assay: Cytochrome P450 Family 2 Subfamily C Member 9 (CYP2C9) small molecule antagonists: luciferase reporter qHTS assay (AID 1671198); further: nearly all actives have a fitted effect of over 50% in size; further: potency means the concentration at half of the fitted maximal effect; on activity change, negative = inhibition: series mostly up to about 120 µM
Cytochrome P450 2C9 (Homo sapiens), sequence (P11712 whole entry, looked up): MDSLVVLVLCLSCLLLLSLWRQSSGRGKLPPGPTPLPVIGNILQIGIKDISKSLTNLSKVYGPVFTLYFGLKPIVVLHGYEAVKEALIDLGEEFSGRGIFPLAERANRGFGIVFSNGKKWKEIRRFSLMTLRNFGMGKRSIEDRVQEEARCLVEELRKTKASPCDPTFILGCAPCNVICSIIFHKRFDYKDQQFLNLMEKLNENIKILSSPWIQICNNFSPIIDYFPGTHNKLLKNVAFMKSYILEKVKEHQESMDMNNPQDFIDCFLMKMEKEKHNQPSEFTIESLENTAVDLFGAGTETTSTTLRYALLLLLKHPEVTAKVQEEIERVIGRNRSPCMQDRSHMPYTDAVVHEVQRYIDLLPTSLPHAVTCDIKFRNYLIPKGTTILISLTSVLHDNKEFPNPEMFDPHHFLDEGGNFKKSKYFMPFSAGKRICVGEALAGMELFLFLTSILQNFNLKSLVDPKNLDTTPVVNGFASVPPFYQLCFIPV
Method in brief: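 P450-Glo proluciferin substrate with CYP2C9 enzyme; 10 min RT preincubation, then NADPH regeneration 1 h at 37C; luciferin detection reagent 20 min RT, luminescence in relative luminescence units.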

[19] = molecular target: Nuclear receptor subfamily 1 group I member 2 (Homo sapiens) (UniProt O75469); assay: Human pregnane X receptor (PXR) activation by small molecules, qHTS assay (AID 1346985); further: nearly all actives have a fitted effect of over 40% in size
Method in brief: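 DPX-2 cells (HepG2 co-transfected with a PXR response element and a CYP3A4-promoter luciferase construct) were seeded at 2,000 per well, rested 5 hr at 37C, then exposed to DMSO-dissolved compounds for 24 hr. Activation was read as luciferase luminescence.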
On the % scale 0 is the no-effect control and ±100 the full control effect.

CC(C)=CCCC(C)CCOC(=O)C(C)C (stereo not given)
active: Potency [13] 79.6 µM
inactive: Potency [1] | Potency [2] | Potency [3] | Potency [4] | Potency [5] | Potency [6] | Potency [7] | Potency [8] | Potency [9] | Potency [10] | Potency [11] | Potency [12] | Potency [14]

C=CC(=C)CC/C=C(\C)CCC=C(C)C
active: Potency [14] 15.1 µM
inactive: activity change, negative = cytotoxicity [1] -3.03% [at 18.9 µM] | activity change, negative = cytotoxicity [2] 7.16% [at 19 µM] | viability change, negative = cytotoxic [3] 6.24% [at 15.8 µM] | activity change, negative = cytotoxicity [4] 1.59% [at 15.8 µM] | activation [5] -1.49% [at 15.8 µM] | activity, negative = inhibition [6] -4.91% [at 10.5 µM] | activity change, negative = cytotoxicity [7] 6.03% [at 19 µM] | caspase activation [15] 0.847% [at 19 µM] | activity change, negative = cytotoxicity [8] -0.798% [at 19 µM] | caspase-3/7 activation [9] 0.541% [at 19 µM] | activity change, negative = cytotoxicity [10] -2.86% [at 19 µM] | activation [11] 8.17% [at 19 µM] | activity change, negative = inhibition [12] -7.39% [at 23.6 µM]

Cc1c(C)n(Cc2ccccc2)c2ccc(C(=O)OCCN(C)C)cc12
inactive: Potency [1] | Potency [2] | Potency [3] | Potency [4] | Potency [5] | Potency [6] | Potency [16] | Potency [9]
active: Potency [7] 21.1 µM | Potency [11] 7.5 µM | Potency [17] 3.98 µM | Potency [13] 15.5 µM | Potency [18] 15.5 µM | Potency [14] 10.2 µM

Oc1ccc(-c2ccccc2)c(Cl)c1
inactive: Potency [1] | Potency [2] | Potency [3] | Potency [4] | Potency [5] | Potency [6] | Potency [16] | Potency [9] | Potency [10]
active: Potency [11] 24.3 µM | Potency [13] 22.4 µM | Potency [14] 12.6 µM

CCCCOCC
inactive: Potency [1] | Potency [2] | Potency [3] | Potency [4] | Potency [5] | Potency [7] | Potency [15] | Potency [8] | Potency [9] | Potency [10] | Potency [11] | Potency [12] | Potency [13] | Potency [18] | Potency [14]

CCCCCCCOC(=O)c1ccccc1C(=O)OCCCCCCC
inactive: Potency [1] | Potency [2] | Potency [3] | Potency [4] | Potency [5] | Potency [6] | Potency [15] | Potency [8] | Potency [9] | Potency [11] | Potency [12]
active: Potency [13] 39.9 µM | Potency [14] 15.9 µM

C/C=C/C=N/NC(=O)c1ccncc1
inactive: Potency [1] | Potency [2] | Potency [3] | Potency [4] | Potency [5] | Potency [6] | Potency [16] | Potency [15] | Potency [8] | Potency [9] | Potency [17] | Potency [19] | Potency [14]

Nc1cc(Cl)c([N+](=O)[O-])cc1O
active: Potency [8] 68 µM | Potency [11] 54 µM | Potency [18] 31.5 µM | Potency [14] 19.9 µM
inactive: Potency [1] | Potency [2] | Potency [3] | Potency [4] | Potency [5] | Potency [6] | Potency [15] | Potency [9] | Potency [12] | Potency [13]

CCCCN(CCCC)CCC(O)c1cc2c(Cl)cc(Cl)cc2c2cc(C(F)(F)F)ccc12 (stereo not given)
active: Potency [7] 26.6 µM | Potency [8] 26.6 µM | Potency [11] 21.1 µM | Potency [12] 1.55 µM
inactive: Potency [1] | Potency [2] | Potency [3] | Potency [4] | Potency [5] | Potency [15] | Potency [9] | Potency [10] | Potency [17] | Potency [19] | Potency [13] | Potency [18]
